Data taken from PubChem BioAssay AID2384 (Southern Research Specialized Biocontainment Screening …, 2010).
Screen size: about 2,300 compounds; about 1,100 (48%) were called active. The set was probably picked from earlier hits. The list shows a part of the results. Results with a measured potency or affinity are listed apart. Values without a mark were called inactive. The rule behind the calls is not given here.

Experiment: inhibitors in S. typhi counter-screen strain, dose response, counter-screen for PhoP regulon inhibitor project, fluorescence, 4 h (AID 2384)
Conditions: S. typhi GFP reporter counter-screen; series mostly up to 150 µM; inhibition: at the top concentration

| SMILES | inhibition |
| --- | --- |
| CSc1nnc(-c2cccc(NC(=S)NN)c2)o1 | 7.59% |
| Cc1ccc2cc(CN(Cc3ccc(F)cc3)Cc3nnnn3C3CCCC3)c(=O)[nH]c2c1 | 8.53% |
| Nc1ccc(S(=O)(=O)c2ccc(N)cc2)cc1 | -5.09% |
| Cc1ccc(NC(=S)NCc2cccnc2)cc1 | 5.02% |
| CCc1nnc(NC(=O)c2ccc(S(C)(=O)=O)cc2)s1 | -14.3% |
| O=C(O)c1cnn2c1NC(c1cccs1)CC2C(F)(F)F (stereo not given) | 16.9% |
| CCCn1c(SCc2ccc(Cl)cc2)nc2c1c(=O)[nH]c(=O)n2C | -20.7% |
| NS(=O)(=O)c1ccc(CCNC(=O)C(=O)C2C(=O)Nc3ccccc32)cc1 (stereo not given) | -11.2% |
| NS(=O)(=O)c1ccc(CCNS(=O)(=O)c2cccc(C(=O)O)c2)cc1 | -9.07% |
| COC(=O)C1=C(C)N(CC2CC2)C(=O)N[C@H]1c1ccc(Br)cc1 | 11.5% |
| COC(=O)C1=C(C)N(Cc2ccco2)C(=O)N[C@H]1c1ccc(Br)cc1 | -1.77% |
| CC(C)CC(c1nnnn1Cc1ccco1)N1CCN(c2cccc(Cl)c2)CC1 (stereo not given) | -13% |
| CCCC(C(=O)NCC1CCCO1)N(Cc1ccco1)C(=O)CNS(=O)(=O)c1ccc(F)cc1 (stereo not given) | -8.97% |
| Cc1c(C2(O)C(=O)Nc3ccc(F)cc32)c(=O)n(-c2ccccc2)n1C (stereo not given) | -5.34% |
| Nc1nc2ccccc2cc1-c1cccs1 | 12.7% |
| Nc1nn2cc(-c3ccccc3)nc2c2ccccc12 | 15.4% |
| Nc1ccc(N=Nc2ccccc2)c(N)n1 | 22.1% |
| Cc1ccc(CN2C3=NCCN3c3ccccc32)cc1 | 29.4% |
| Cc1cccc(CN2C3=NCCCN3c3ccccc32)c1 | 15.7% |
| O=C(CSc1ccc(Cl)cc1)c1ccco1 | 26.8% |
| O=C(COc1ccc(Cl)cc1)N1CCCCC1 | 9.39% |
| CC(C)(C)NC(=O)/C=C/c1ccc(C(F)(F)F)cc1 | -6.9% |
| CC(=O)C1C(c2ccc(OC(F)F)cc2)NC(=O)NC1(O)C(F)(F)F (stereo not given) | -15.1% |

| SMILES | inhibition |
| --- | --- |
| c1ccc2c(SCc3cn4ccccc4n3)nncc2c1 | 4.71% |
| O=C(Cn1c(C(F)(F)F)nc2ccccc21)NCCCN1CCOCC1 | -3.11% |
| Cc1cccc(N(C(=O)CCC(=O)Nc2ccccn2)C(C(=O)NC(C)C)c2ccc(O)cc2)c1 (stereo not given) | 15% |
| CC(C(=O)NC1CCCCC1)N1CCN(C)CC1 (stereo not given) | 1.49% |
| O=C(CCS(=O)(=O)c1ccccc1)Nc1ccc2c(c1)C(=O)NC2=O | -16.3% |
| CCCCCCNC1=NCCS1 | 27.9% |
| CC(=O)Cc1nsc(NC(=O)c2csc3c2CCCC3)n1 | 28% |
| C[N+](C)(CCCCCC[N+](C)(C)CCCN1C(=O)c2cccc3cccc(c23)C1=O)CCCN1C(=O)c2cccc3cccc(c23)C1=O | 28.2% |
| CCn1c(=N)n(CC(=O)c2ccc(OC)cc2)c2ccccc21 | 31.4% |
| CCOC(=O)CNC(=O)Cn1c(C)cc2ccccc2c1=O | 12.6% |
| Cc1ccc(-n2c(=O)c3sccc3n(CC(=O)NC3CCCCC3)c2=O)cc1 | 15.9% |
| COc1ccc(/C=N/NC(=O)c2cc3c(OC)ccc(OC)c3[nH]2)cc1O | -4.36% |
| O=C(CSc1nnc(-c2cccnc2)n1Cc1ccco1)c1ccc2ccccc2c1 | -19.2% |
| Cc1cc(NCCCn2ccnc2)n2ncc(-c3ccccc3)c2n1 | 8.67% |
| Cc1ccccc1Cn1c(=O)n(CCCC(=O)NCc2ccco2)c(=O)c2ccccc21 | -18.6% |
| Cc1cc(C)nc(SCC(=O)NCc2ccco2)n1 | 9.9% |
| COc1ccc(CNCCc2c[nH]c3ccccc23)c(OC)c1C | 9.27% |
| COc1ccccc1NC(=O)Cn1c(=O)n(CCc2c[nH]c3ccccc23)c(=O)c2cccnc21 | 26.1% |
| CCOC(=O)Cn1c(=O)oc2cc(S(=O)(=O)NCC3CCCO3)ccc21 (stereo not given) | -17.4% |
| Cc1ccc(N2CC(C(=O)OCc3ccccc3F)CC2=O)cc1 (stereo not given) | 1.86% |
| C=C(C)Cn1c(SCC#N)nc2ccccc2c1=O | -22.7% |
| Cc1cc(C(F)F)n2nc(C(=O)Nc3cc(C)on3)nc2n1 | 15.3% |
| CCc1nc(C)ccc1OCC(=O)N(CC)CC | -8.77% |

| SMILES | inhibition |
| --- | --- |
| CNS(=O)(=O)c1cccc(C(=O)OCc2cc(=O)oc3c(C)c(O)ccc23)c1 | 1.59% |
| [O-][n+]1onc2c1CCc1[nH]c(-c3ccccc3)nc1-2 | -7.84% |
| CN(C)C(/C=C/Nc1ccc(F)cc1F)=C(C#N)C#N | 5.93% |
| CC(=O)Nc1cccc(NC(=O)Nc2ccc(C)c(Cl)c2)c1 | 9.85% |
| CC(=O)Nc1cccc(NS(=O)(=O)Cc2ccc(Cl)cc2)c1 | 1.33% |
| O=C(Cn1c(=O)oc2ccccc21)N1CCN(c2ccc(N3CCOCC3)nn2)CC1 | -8.66% |
| CCn1c(SCC(=O)Nc2oc(-c3ccccc3)c(-c3ccccc3)c2C#N)nnc1-c1ccco1 | -4.5% |
| O=C(O)Cn1c(=O)c2c3c(sc2n(Cc2ccccc2F)c1=O)CCCC3 | 4.22% |
| Cc1cc(N2CCCCC2)c(F)cc1[N+](=O)[O-] | 1.62% |
| O=C1CCCC(=O)N1c1ccc(N2CCOCC2)c([N+](=O)[O-])c1 | -18.8% |
| Cc1cnc(NC(=O)CN2C(=O)C3CC=CCC3C2=O)s1 (stereo not given) | 9.52% |
| O=C(Nc1ccccc1)c1ccc2nsnc2c1 | -11.4% |
| Cc1ccccc1N1C(N)=NC(N)=NC1(C)C | -17.2% |
| COC(=O)C(NC(C)=O)(Nc1nc2c(s1)CCCC2)C(F)(F)F (stereo not given) | -34.8% |
| Cc1[nH]c2ccccc2c1/C=C/c1nc2ccccc2c(=O)[nH]1 | -58.7% |
| CCOC(=O)CSc1nc(-c2ccccc2)nc2ccccc12 | 4.75% |
| COc1ccc(Cn2c(=N)c(C(=O)NCC3CCCO3)cc3c(=O)n4ccccc4nc32)cc1 (stereo not given) | 14.7% |
| COc1ccc(CCn2c(=N)c(C(=O)NCC3CCCO3)cc3c(=O)n4ccccc4nc32)cc1 (stereo not given) | -24.6% |
| COc1ccc(Nc2nnc(SCC3CCCO3)s2)cc1 (stereo not given) | -2.81% |
| COc1ccccc1Nc1nc(NCC2CCCO2)c2ccccc2n1 (stereo not given) | -17.3% |
| O=S(=O)(c1ccccc1)c1nc(-c2cccs2)oc1NCC1CCCO1 (stereo not given) | 1.69% |
| c1ccc2oc(-c3csc(NCC4CCCO4)n3)cc2c1 (stereo not given) | 14.7% |
| CC(=O)c1cccc(CN2CCN(C3CCCC3)C(CCO)C2)c1 (stereo not given) | -25.6% |

| SMILES | inhibition |
| --- | --- |
| CCCC1(c2ccccc2)NC(=O)N(CC(=O)Nc2ccccc2C(F)(F)F)C1=O (stereo not given) | -9.26% |
| O=C(NCC1CCCO1)c1cc2ccccc2oc1=O (stereo not given) | -11.7% |
| Cc1cccn2c(=O)c3cc(C(=O)NCC4CCCO4)c(=N)n(C4CCCC4)c3nc12 (stereo not given) | 6.06% |
| Cc1oc2nc(SCCCC(=O)NCCCO)nc(N)c2c1C | 12% |
| Cc1c(C(=O)O)c(-c2ccccc2)nn1-c1ccccc1 | 27.3% |
| CCN(CC)C(=O)CNC(=O)Cc1ccc(Cl)cc1 | 2.3% |
| O=C1c2ccccc2C(=O)N1CCCP(=O)(O)CCc1ccccc1 | -32.8% |
| COc1ccc(/C=N/NC(=O)c2ccc3c(c2)OCO3)cc1 | 32.6% |
| COc1ccc(N2CCN(C(CNC(=O)c3ccc4c(c3)OCO4)c3ccco3)CC2)cc1 (stereo not given) | 6.52% |
| O=C(N/N=C\c1ccc(F)cc1)c1ccc(F)cc1 | 6.55% |
| CCCCN1/C(=C/c2cccc[n+]2C)Sc2cc(NC(C)=O)ccc21 | 12.8% |
| CC(Sc1nc2ccccc2o1)C(=O)O (stereo not given) | 20% |
| O=C(CSc1nc2ccccc2o1)c1cc2ccccc2oc1=O | -0.48% |
| Cc1c(CC(=O)N2CCC(C(N)=O)CC2)c(=O)oc2cc3c(cc12)CCC1(CCCCC1)O3 | 6.85% |
| O=C(/C=C/c1c(F)cccc1Cl)N1CCOCC1 | 20.2% |
| CC1CCN(C(=O)COc2ccc(Nc3ccccc3)cc2)CC1 | -23.7% |
| Cc1cc(N/N=C/c2ccc(F)cc2)nc(NCc2ccccc2)n1 | 15.9% |
| COc1ccc2nc(Nc3ccccc3)sc2c1 | 39.4% |
| O=C(Nc1ccc(N2CCOCC2)cc1)C1CCN(S(=O)(=O)c2ccccc2F)CC1 | -25% |
| CCCCNC(=S)Nc1ccc([N+](=O)[O-])cc1 | 0.84% |
| CCn1cc(C(=O)NCc2ccc3c(c2)OCO3)c(=O)c2cc(F)c(N3CCN(C(=O)c4ccco4)CC3)cc21 | 39.6% |
| CCN(CC)S(=O)(=O)c1ccc2c(c1)c(C(=O)O)cn2C | 9.26% |
| CCn1cc(C(=O)N[C@@H](C)C(=O)OC)c(=O)c2cc3c(cc21)OCO3 | 17.9% |

| SMILES | inhibition |
| --- | --- |
| O=C(c1cc2c(s1)-c1ccccc1OC2)N1CCc2ccccc2C1 | 25.9% |
| Nc1c(-c2ccccc2)sc2ccc3ccccc3[n+]12 | -9.75% |
| CN(Cc1ccccc1)S(=O)(=O)c1csc(C(N)=O)c1 | 4.18% |
| Cc1cccc(NC(=O)c2ccccc2Br)n1 | -13% |
| Cc1ccc(C(C)C)c(OCCNC(=O)c2ccccc2O)c1 | -21.1% |
| CN1C(=O)c2ccc(NC(=O)C3CCCCC3)cc2C1=O | 10.3% |
| CC(=O)c1c(C)[nH]c(C(=O)OCC(=O)NCC(C)C)c1C | 8.29% |
| Cc1ccc(NC(=S)NCc2cccs2)cc1 | -16.3% [at 75 µM] |
| O=C(O)CCSCc1ccccc1F | 1.37% |
| O=C(NCCc1ccncc1)Nc1ccc(Cl)c(Cl)c1 | 29.8% |
| Cc1cc2cc(CNC(=O)C(C)Oc3ccccc3)ccc2n1C (stereo not given) | 10.9% |
| COC(=O)c1cccc(C(=O)N2CCCC(CCC(=O)N(C)CCc3ccccn3)C2)c1 (stereo not given) | -21.1% |
| COc1cccc(CNc2nn[nH]n2)c1OC | -1.43% |
| COc1ccccc1CNC(=O)COC(=O)CCC(=O)c1cccs1 | 20.7% |
| Fc1ccc(NC(=S)NCc2ccccc2Cl)cc1 | 4.19% |
| Cc1cc(=O)oc2cc(OCC(=O)NC3CCCC3)ccc12 | -14.7% |
| CSc1cccc(NC(=O)/C=C/c2ccco2)c1 | 27.3% |
| COc1cccc(C(=O)Nc2cccc(SC)c2)c1 | 17.3% |
| CC(C)CCNC(=O)c1cc2c(s1)-c1ccccc1S(=O)(=O)C2 | -18.7% |
| COC(=O)c1ccc(CSc2nc3ccccc3c(=O)n2-c2ccc(OC)c(OC)c2)o1 | 8.35% |
| Cc1[nH]nc2c1C1(CCC3(CC1)OCCO3)C(C#N)=C(N)O2 | 29% |
| Cc1ccsc1/C=N\NC(=O)c1ccc2c(c1)OCO2 | 29.4% [at 18.8 µM] |
| Cc1ccc2cc(-c3noc(C4CCCO4)n3)c(=O)[nH]c2c1 (stereo not given) | 38.1% |
